The text below walks through data of PubChem BioAssay.

A word on the inhibition: it is the drop in the measured response relative to a control, in per cent. By remaining activity is commonly meant the signal under treatment as a percentage of the control signal. The AC50 is the concentration at which the activity in the assay is half-maximal.

Results filed as inconclusive are left out. Active and inactive are the calls of the source.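 The calls were made as follows, unless noted: active = compound raises insulin release from rat beta cells at 5 mM glucose, no numeric limit stated; inactive = the rest.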 Peptide text beside a SMILES is read from it.

Assay [1] in a line: stimulators of insulin release from INS-1E, primary screen, cell-based, 5 mM glucose, NPC library (AID 1117329). To be noted: rat INS-1E insulin secretion, at 10 µM, stronger effect = higher value.
A short description of assay [2]: growth inhibition of GSK3B-pretreated HCT116 cells – cell-based, CellTiter-Glo, 0.2 to 20 µM (AID 1117336;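 active = compounds lowering colon cancer cell viability after pretreatment blocking the GSK3B kinase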). To be noted: HCT116 viability after GSK3B inhibitor, at 20 µM, stronger effect = higher value.
A short description of assay [3]: inhibition of endothelial tube formation, primary screen, imaging, VEGF stimulated, CD31 staining, tube area, NPC library (AID 1117340;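 active = compound that reduces growth-factor-driven endothelial tube area in a mixed cell culture, no cutoff stated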). Particulars: VEGF-stimulated ADSC/ECFC co-culture, at 10 µM, stronger effect = higher value.
A short description of assay [4]: glucagon-like peptide 1 release enhancers, primary assay, NCI-H716 cell line, NPC library (AID 1117341;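 active = compound raises GLP1 secretion from the human gut endocrine cells, with no numeric limit stated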). Particulars: NCI-H716 cells, at 10 µM, stronger effect = higher value.
Assay [5] in a line: HCT116 colon cancer cell growth inhibition, primary screen, CellTiter-Glo luminescence, NPC library (AID 1117342;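 active = compounds that lower survival of HCT116 colon cancer cells in the luminescence readout, no numeric limit stated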). To be noted: at 20 µM (top of the series).
Assay [6] in a line: CellTiter-Glo luminescent readout of SW480 viability loss, NPC library primary (AID 1117343;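 active = compounds that lower viability of the colon cancer cells in the luminescence readout, with no numeric limit stated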). Particulars: CellTiter-Glo luminescence; at 20 µM (top of the series). (Cellular ATP, detected with luciferase, serves as a proxy for viable cell number.)
A short description of assay [7]: decreased DLD-1 cellular survival, CellTiter-Glo luminescent readout, NPC compound collection, primary HTS (AID 1117346;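 active = compounds that lower survival of DLD-1 colon cancer cells in the luminescence readout, no cutoff given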). Particulars: DLD-1 viability, CellTiter-Glo luminescence; at 20 µM (top of the series).
Assay [8] addresses 6-phosphogluconate dehydrogenase, decarboxylating (Homo sapiens) (UniProt P52209). The assay can be described thus: 6PGD enzyme inhibitors, primary screen, biochemical, human, recombinant enzyme, NADPH absorbance (AID 1159550;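 active = at least 20% inhibition of 6-phosphogluconate dehydrogenase activity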). To be noted: recombinant 6PGD, NADPH absorbance 341 nm; at 10 µM; stronger effect = higher value.
A short description of assay [9]: differential killing of epithelial or mesenchymal cells, primary screen, imaging, PC-3E GFP, TEM4-18 mCherry, co-culture (AID 1345086;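 active = compounds killing one labelled cell type while sparing the other, by normalised counts and ratio limits, not self-fluorescent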;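 as to all read-outs here: cells exposed to compound for 72 h before imaging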;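 as to red/green cell ratio (normalised): normalised mesenchymal count divided by normalised epithelial count so high means epithelial killing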). To be noted: imaging cell counts, at 1 µM; for red/green cell ratio (normalised): actives lie on both sides, counts scaled to control wells, 1 = unselective.
Assay [10] in a line: growth inhibition of DIPG glioma cells, dose response, cell-based, SU-DIPG-XVII, MIPE5.0, CellTiter-Glo, qHTS (AID 1347060; cut-off not given, nearly all actives have AC50 up to about 26 µM;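 as to AC50: cells exposed to compound for 48 hours before viability readout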). Particulars: SU-DIPG-XVII viability, CellTiter-Glo ATP luminescence.
Assay [11] can be described thus: growth inhibition of DIPG glioma cells, dose response, cell-based, SU-DIPG-XIII, MIPE4.0, CellTiter-Glo, qHTS (AID 1347061; cut-off not given, nearly all actives have AC50 up to about 37 µM;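 also: cells exposed to compound for 48 hours before readout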). Particulars: SU-DIPG-XIII viability, CellTiter-Glo ATP luminescence.
The nature of assay [12]: growth inhibition of DIPG glioma cells, dose response, cell-based, JHH-DIPG-1, MIPE4.0, CellTiter-Glo, qHTS (AID 1347062; cut-off not given, nearly all actives have AC50 up to about 27 µM;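 as to AC50: cells exposed to compound for two days before readout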). Particulars: JHH-DIPG-1 viability, CellTiter-Glo ATP luminescence.
A short description of assay [13]: growth inhibition of DIPG glioma cells, dose response, cell-based, SU-DIPG-IV, MIPE4.0, CellTiter-Glo, qHTS (AID 1347063; cut-off not given, nearly all actives have AC50 up to about 30 µM;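 also: compound exposure lasted 48 hours before the viability readout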). To be noted: SU-DIPG-IV viability, CellTiter-Glo ATP luminescence.
The nature of assay [14]: growth inhibition of DIPG glioma cells, dose response, cell-based, SU-DIPG-XIII, MIPE5.0, CellTiter-Glo, qHTS (AID 1347064; cut-off not given, nearly all actives have AC50 up to about 23 µM;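 as to AC50: cells exposed to compound for 48 hours before the viability read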). Particulars: SU-DIPG-XIII viability, CellTiter-Glo ATP luminescence.
In assay [15] the test system is Aerobactin synthetase IucA (Klebsiella pneumoniae). The assay can be described thus: IucA aerobactin synthetase inhibitors, biochemical, Tocris library, absorbance (AID 1345561; call rule not given here;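 also: 100% = enzyme without compound and 0% = no enzyme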). To be noted: purified IucA enzyme assay, absorbance (OD) read-out; stronger effect = lower value;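 tested at 8 µM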.
Setting [16] is: measured here: epithelial PC-3E GFP cell survival.
Where [17] appears, read: measured here: mesenchymal TEM4-18 mCherry cell survival.

6-phosphogluconate dehydrogenase, decarboxylating (Homo sapiens), sequence (P52209 whole entry, looked up): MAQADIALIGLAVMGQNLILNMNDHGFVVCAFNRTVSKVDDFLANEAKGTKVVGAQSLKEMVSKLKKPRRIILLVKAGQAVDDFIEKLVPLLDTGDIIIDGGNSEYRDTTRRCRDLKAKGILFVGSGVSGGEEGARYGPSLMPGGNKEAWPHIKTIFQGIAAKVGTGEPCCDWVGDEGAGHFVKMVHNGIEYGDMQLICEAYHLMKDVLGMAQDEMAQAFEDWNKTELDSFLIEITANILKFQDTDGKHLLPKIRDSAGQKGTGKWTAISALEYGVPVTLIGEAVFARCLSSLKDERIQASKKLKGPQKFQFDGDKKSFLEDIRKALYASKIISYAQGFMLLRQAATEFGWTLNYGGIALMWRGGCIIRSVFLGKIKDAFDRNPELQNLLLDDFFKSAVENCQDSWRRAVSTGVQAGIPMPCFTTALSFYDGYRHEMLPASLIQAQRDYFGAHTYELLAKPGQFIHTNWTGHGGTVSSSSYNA

In the case of `O=NN(CCCl)C(=O)NCCCl`, in [1], the insulin secretion stimulation was -0.1% (inactive). The viability decrease in assay [2] is -5.7% (inactive). Moreover, the tube area decrease in assay [3] was 23.1% (inactive). Also, the GLP1 secretion stimulation in assay [4] was 2.2% (inactive). The inhibition of viability in assay [5] was -16.5% (inactive). The viability decrease (inhibition) in [6] is 18.8% (inactive); in assay [7], -24.6% (inactive). For the same compound, in assay [8], the inhibition was 0.0871% (inactive). The red/green cell ratio (normalised) in assay [9] is 1.04 (inactive). For the same compound, the normalised cell number in assay [9] (setting [16]) was found to be 1.15; in assay [9] (setting [17]), 1.2. Moreover, the outcome in [10], in [11], in assay [12], in [13] and in [14] was inactive.
Consider `COC(=O)[C@H](Cc1ccccc1)NC(=O)[C@@H](N)CC(=O)O` (H-Asp-Phe-OMe), for which the insulin secretion stimulation in [1] is 2.8% (inactive). Moreover, the viability decrease in [2] is -0.5% (inactive). In addition, the tube area decrease in [3] was 6.5% (inactive). For the same compound, the GLP1 secretion stimulation in [4] is 0.8% (inactive). In [5], the inhibition of viability was 5% (inactive). Moreover, the viability decrease (inhibition) in [6] was -6.8% (inactive); in [7] it was 9.55% (inactive). Moreover, in [8], the inhibition was 10.8% (inactive). The red/green cell ratio (normalised) in assay [9] is 1.23 (inactive). In addition, the normalised cell number was determined as 1.01 in assay [9] (setting [16]) and 1.24 in assay [9] (setting [17]). For the same compound, the outcome in [10], in assay [11], in [12] and in assay [13] was inactive.
For the compound `CC(=O)Oc1ccccc1C(=O)O`, the insulin secretion stimulation in assay [1] was 0.1% (inactive). Moreover, in [2], the viability decrease is -8.9% (inactive). The tube area decrease in [3] was 9.2% (inactive). Further, the GLP1 secretion stimulation in [4] is -3.4% (inactive). Besides, the inhibition of viability in assay [5] was -5.9% (inactive). Moreover, the results for the viability decrease (inhibition) in [6] and in [7] were -3.9% (inactive) and -4.2% (inactive), respectively. Besides, the inhibition in assay [8] is 15.9% (inactive). Moreover, the red/green cell ratio (normalised) in assay [9] was 0.84 (inactive). In addition, the figures for the normalised cell number in assay [9] (setting [16]) and in [9] (setting [17]) were 1.28 and 1.08, respectively. The outcome in assay [10], in [12] and in assay [13] was inactive.
In the case of `CC1(C)NC(=O)N(c2ccc([N+](=O)[O-])c(C(F)(F)F)c2)C1=O`, the insulin secretion stimulation in assay [1] was 0.7% (inactive). In addition, the viability decrease in assay [2] was -16.7% (inactive). Moreover, the tube area decrease in assay [3] was 6.9% (inactive). In addition, the GLP1 secretion stimulation in assay [4] was -1.4% (inactive). Besides, in [5], the inhibition of viability is 8.8% (inactive). For the same compound, the viability decrease (inhibition) in assay [6] is 18.3% (inactive); in assay [7], -16.7% (inactive). The inhibition in [8] is 9.97% (inactive). Further, in [9], the red/green cell ratio (normalised) was 1.15 (inactive). Further, the figures for the normalised cell number in assay [9] (setting [16]) and in assay [9] (setting [17]) were 1.25 and 1.43, respectively. In addition, the remaining activity in assay [15] was 120% (inactive). Besides, the compound was classed as inactive in [12], in assay [13] and in [14].
Turning to `CN1C(C(=O)Nc2ccccn2)=C(O)c2sccc2S1(=O)=O`, in [1], the insulin secretion stimulation was 1.6% (inactive). Also, in [2], the viability decrease is -17.8% (inactive). Further, the tube area decrease in assay [3] was 2.6% (inactive). For the same compound, in [4], the GLP1 secretion stimulation was 0.4% (inactive). Also, the inhibition of viability in assay [5] is 8.2% (inactive). In addition, the viability decrease (inhibition) in assay [6] was 13.4% (inactive); in assay [7] it was -0.2% (inactive). The inhibition in assay [8] is -2.82% (inactive). Moreover, the red/green cell ratio (normalised) in assay [9] was 0.82 (inactive). Besides, the normalised cell number is 1.14 in assay [9] (setting [16]) and 0.93 in assay [9] (setting [17]). The compound was classed as inactive in [10], in assay [11], in assay [12], in [13] and in assay [14].
Turning to `CCCOc1ccc2nc(NC(=O)OC)[nH]c2c1`, the insulin secretion stimulation in assay [1] was 1.2% (inactive). Besides, the viability decrease in assay [2] is 27% (inactive). The tube area decrease in assay [3] was 107% (active). Further, the GLP1 secretion stimulation in [4] is -1.2% (inactive). Also, in assay [5], the inhibition of viability is 57.5% (active). Moreover, the viability decrease (inhibition) in assay [6] was 14.3% (inactive); in assay [7], 38.1% (inactive). Further, in assay [8], the inhibition was 2.75% (inactive). In addition, in assay [9], the red/green cell ratio (normalised) is 1.06 (inactive). In addition, the normalised cell number in assay [9] (setting [16]) turned out to be 0.2; in assay [9] (setting [17]), 0.21. Further, the concentration at half-maximal activity (AC50) in [10] is 0.372 µM (active); in [14], 0.661 µM (active). Also, the call in assay [11] was inactive.
For the compound `C/C=C(/C(=C/C)c1ccc(O)cc1)c1ccc(O)cc1`, the insulin secretion stimulation in assay [1] was -1.9% (inactive). The viability decrease in assay [2] was 101% (active). Moreover, in assay [3], the tube area decrease is 49.5% (active). Further, the GLP1 secretion stimulation in assay [4] is 34.7% (active). For the same compound, the inhibition of viability in assay [5] was 101% (active). Further, the viability decrease (inhibition) in [6] was 123% (active); in [7], 102% (active). For the same compound, the inhibition in assay [8] was 15.9% (inactive). In addition, the red/green cell ratio (normalised) in assay [9] was 1.38 (inactive). In addition, the normalised cell number was 1.12 in [9] (setting [16]) and 1.55 in assay [9] (setting [17]). Further, the AC50 in [10] was 23.5 µM (active). For the same compound, the compound was classed as inactive in [11] and in assay [12].
In the case of `NNc1nncc2ccccc12`, in [1], the insulin secretion stimulation is -1.2% (inactive). Further, the viability decrease in assay [2] was -10.3% (inactive). For the same compound, in [3], the tube area decrease is 5.9% (inactive). The GLP1 secretion stimulation in assay [4] was 5.2% (inactive). The inhibition of viability in assay [5] is 4.9% (inactive). The figures for the viability decrease (inhibition) in assay [6] and in assay [7] were 4.9% (inactive) and -2.1% (inactive), respectively. Also, in assay [8], the inhibition is 15.4% (inactive). The red/green cell ratio (normalised) in assay [9] was 1.11 (inactive). In addition, the normalised cell number came out at 1.13 in assay [9] (setting [16]) and 1.26 in assay [9] (setting [17]). Moreover, the compound was called inactive in [10], in assay [11] and in assay [13].
Take `NC(CO)C(=O)NNCc1ccc(O)c(O)c1O` (centres undefined): the insulin secretion stimulation in assay [1] was 2.2% (inactive). In assay [2], the viability decrease is 55.6% (active). Moreover, in [3], the tube area decrease is -12.6% (inactive). For the same compound, the GLP1 secretion stimulation in [4] was 8.5% (inactive). Further, the inhibition of viability in assay [5] is 84.4% (active). The values for the viability decrease (inhibition) in [6] and in assay [7] were 145% (active) and 103% (active), respectively. Further, the inhibition in assay [8] was -10.3% (inactive). For the same compound, the red/green cell ratio (normalised) in assay [9] was 1.1 (inactive). Further, the normalised cell number in assay [9] (setting [16]) was 1.12; in assay [9] (setting [17]), 1.23. For the same compound, the compound was classed as inactive in [10], in [11], in assay [12], in assay [13] and in assay [14].
With `CCOC(=O)C1=C[C@]2(CC)CCCN3CCc4c(n1c1ccccc41)[C@@H]32`, the insulin secretion stimulation in assay [1] is -1.7% (inactive). Also, the viability decrease in [2] was 14.4% (inactive). In [3], the tube area decrease was 41% (active). For the same compound, the GLP1 secretion stimulation in assay [4] is 2.8% (inactive). In assay [5], the inhibition of viability was -3.2% (inactive). Moreover, the viability decrease (inhibition) is 61.3% (active) in [6] and 2.25% (inactive) in assay [7]. Besides, the inhibition in assay [8] is 13.5% (inactive). Further, in assay [9], the red/green cell ratio (normalised) is 0.75 (inactive). Besides, the normalised cell number was found to be 1.28 in assay [9] (setting [16]) and 0.96 in assay [9] (setting [17]). Further, the remaining activity in assay [15] was 107% (inactive). The values for the concentration at half-maximal activity (AC50) in [11], in assay [12] and in assay [13] were 26.4 µM (active), 11.8 µM (active) and 16.6 µM (active), respectively.
